Results from ChEMBL document CHEMBL1157539, “Thousands of chemical starting points for antimalarial lead identification” (Nature, 2010).

Key:
Assay type in all cases: functional
Plasmodium falciparum [1] = assay: GSK_TCMDC: Inhibition of Plasmodium falciparum 3D7 in whole red blood cells, using parasite LDH activity as an index of growth. Test compounds present at 2uM
Plasmodium falciparum [2] = assay: GSK_TCMDC: Inhibition of Plasmodium falciparum Dd2 in whole red blood cells, using parasite LDH activity as an index of growth. Test compounds present at 2uM
HepG2 = assay: GSK_TCMDC: Percent inhibition of human HepG2 cell line. Test compounds present at 10uM.

SMILES | Inhibition (Plasmodium falciparum [1]) | Inhibition (Plasmodium falciparum [2]) | Inhibition (HepG2)
CC(CN1CCN(CC(c2ccc(F)cc2)N2CCN(C)CC2)CC1)C(=O)c1ccc(O)cc1.O=C(O)/C=C\C(=O)O (configuration not stated) | 97% | 10% | 0%
COc1ccccc1CCNc1nc(C)cc(N[C@@H](Cc2ccccc2)C(=O)NCc2cccs2)n1.O=C(O)C(F)(F)F | 100% | 73% | 18%
Br.COc1ccc2c(c1)CCCC2C(C)NCC(O)c1cccc(C(F)(F)F)c1 (configuration not stated) | 99% | 99% | 3%
CN(C(=O)C1(c2ccc(Cl)cc2)CC1)C1CCN(CCCCCNC(=O)/C=C/c2ccc(Cl)c(Cl)c2)CC1 | 88% | 0% | 91%
CCc1ccc(OCc2ccccc2C(=O)Nc2ccc3nc(C)cc(N)c3c2)cc1.Cl | 99% | 74% | 98%
CC(C)(C)OC(=O)NCc1ccc(Nc2nnc(-c3ccc(OCC(=O)NCc4cc(C(F)(F)F)cc(C(F)(F)F)c4)c([N+](=O)[O-])c3)o2)cc1 | 97% | 92% | 24%
CCOc1ccc2c(N/N=C/c3cccc([N+](=O)[O-])c3)cc(C)nc2c1 | 100% | 97% | 4%
CCN(CCO)Cc1ccc(-c2ccc(NS(=O)(=O)c3cccc4cccnc34)cc2)cc1.O=C(O)C(F)(F)F | 92% | 16% | 25%
CCOc1ccc(C(=O)N2CCOC(CCN3CCC4(CCc5ccccc54)CC3)(c3ccc(Cl)c(Cl)c3)C2)cc1 (configuration not stated) | 81% | 25% | 25%
O=C(NC1CCCCC1)N(Cc1ccccc1-c1ccc(CNCCc2ccccc2)cc1)C1CCN(Cc2ccccc2)CC1.O=C(O)C(F)(F)F | 90% | 92% | 96%
Cc1ccc(CNC(=O)[C@H](CCCN)Nc2nc(NCC3CCCCC3)ncc2C)cc1.O=C(O)C(F)(F)F | 92% | 5% | 1%
C/N=C(/Nc1c(Cl)cccc1Cl)N(C)C.O=C(O)/C=C/C(=O)O | 98% | 1% | 0%
CC(Oc1c(C2CCN(CCCCNC(=O)c3ccc(-c4ccc(Cl)cc4)cc3)CC2)ccc2c1CCCC2)C(N)=O (configuration not stated) | 99% | 16% | 100%
CCn1c(-c2nonc2N)nc2c(-c3cccc(NC(=O)Nc4ccc(C#N)cc4)c3)ncc(OCCCN)c21.O=C(O)C(F)(F)F | 85% | 80% | 1%
CCCNCc1ccc(-c2ccc(CN(CCOC)C(=O)c3cccc(C#N)c3)cc2)nc1.O=C(O)C(F)(F)F | 84% | 14% | 0%
O=C(Nc1cccc(C(F)(F)F)c1)c1ccc(S(=O)(=O)NCC2CCN(CC3CCCCC3)CC2)cc1.O=C(O)C(F)(F)F | 100% | 49% | 24%
CCc1ccc(NC(=O)c2ccc(CN3CCCN(CCC(C)C)CC3)cc2)cc1.O=C(O)C(F)(F)F | 96% | 25% | 48%
CCOc1ccc2nc(N(CCCn3ccnc3)C(=O)C=Cc3cccs3)sc2c1.Cl | 97% | 97% | 0%
COc1ccc(NC(=O)CSc2nc(-c3ccccc3Cl)ns2)cc1OC | 97% | 63% | 0%
O=C(Nc1cc2cc(-c3ccc(CN4CCCCC4)cc3)ccc2n2cnnc12)NC1CCCC1 | 100% | 98% | 78%
O=C(Nc1cccc(-c2cccc(CN3CCCC3)c2)c1)c1cccc(Cl)c1.O=C(O)C(F)(F)F | 89% | 30% | 44%
CCOc1ccccc1CCNC(C)Cc1ccc(C(=O)Nc2ccc(CC(C)NCCc3cccc(Cl)c3)cc2)cc1 (configuration not stated) | 97% | 59% | 100%
COc1ccc(CNCc2ccsc2)cc1-c1ccc(S(=O)(=O)NCCN2CCCC2)s1.O=C(O)C(F)(F)F | 100% | 34% | 39%
COc1ccccc1C1CCN(C2CCC(NC(=O)/C=C/c3cccc(Cl)c3)CC2)CC1 (configuration not stated) | 92% | 20% | 54%
Cc1cccc2nc(-c3cccc(-c4cccc(NC(=O)C5CC(=O)Nc6ccccc65)c4)c3)[nH]c12 (configuration not stated) | 85% | 25% | 13%
Fc1ccc2[nH]c(-c3ccc(-c4cccc(CN5CCCCC5)c4)cc3)nc2c1.O=C(O)C(F)(F)F | 100% | 100% | 10%
Cc1[nH]c(C)c([N+](=O)[O-])c(=O)c1-c1ccc(Oc2ccccc2)cc1 | 98% | 97% | 11%
Cl.O=C1CSc2ccc(CNC3CCN(CCc4c(Cl)cnc5ccc(Cl)cc45)CC3)nc2N1 | 100% | 92% | 25%
CCNc1cc(C(=O)N[C@@H](Cc2ccccc2)[C@H](O)CNCCc2cc(OC)cc(OC)c2)cc(N2CCCCS2(=O)=O)c1.Cl | 89% | 28% | 3%
